The nature of assay [1]: inhibitors of TNFa-induced NFkB p65 translocation, primary screen, imaging, HUVEC, MLSMR starter and 10KST1 sets (AID 438;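 active = inhibition above 20% together with a positive visual image hit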;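 also: compound added about 3h40 before a 20 min TNFalpha stimulation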;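 as to inhibition: signal is the nuclear over cytoplasmic p65 intensity ratio per well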). The following applies: HUVEC TNFa-induced p65 nuclear translocation; cell count: measured here: nuclei count (cytotoxicity indicator), at 2.08 µM; inhibition: at 2 µM, stronger effect = higher value, 0% TNFa-plus-vehicle, 100% no-TNFa wells.
A short description of assay [2]: reduction of polyQ htt aggregates in cells – imaging, exon1htt(103Q)mCFP cells, high-content imaging, primary screen (AID 483;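 active = visual image review flags a hit and inhibition of aggregation exceeds 20%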;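 also: compound exposure lasted 3 days before fixation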;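 as to nuclei count: percent of the per-plate median nuclei count of sample wells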). The note with it: exon1htt(103Q)mCFP cell line, aggregate imaging, at 2 µM; inhibition of aggregation: stronger effect = higher value; nuclei count: measured here: cell count, toxicity.
Assay [3] in a line: endothelial E-selectin expression blockers – imaging, HUVEC, immunofluorescence, MLSMR starter and 10KST1 sets, primary screen (AID 487;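 active = visually confirmed hit in the image check and inhibition above 20%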;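 as to inhibition: signal is fraction of cell area covered by stained E-selectin grains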;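 as to nuclei count: 100% = median nuclei count of all wells on the same plate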). The following applies: HUVEC TNFalpha-induced E-selectin immunofluorescence imaging, at 2 µM; inhibition: stronger effect = higher value; nuclei count: measured here: cell number, toxicity.
The target in assay [4] is Voltage-gated potassium channel subunit beta-2 (Rattus norvegicus) (UniProt P62483). As to the kind of experiment: inhibitors of rat Kvbeta2 reductase activity – biochemical, NADPH fluorescence, primary screen (AID 622;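 active = fluorescence slope higher than the sample average by over 3 SD, cut at about -0.22 in these data, passing the limit was not always enough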;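 also: slope of raw intensity against log time taken from 70 to 1610 s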). The following applies: recombinant KvBeta, 4-cyanobenzaldehyde reduction, at 10 µM, stronger effect = higher value.
Voltage-gated potassium channel subunit beta-2 (Rattus norvegicus), sequence (P62483 whole entry, looked up): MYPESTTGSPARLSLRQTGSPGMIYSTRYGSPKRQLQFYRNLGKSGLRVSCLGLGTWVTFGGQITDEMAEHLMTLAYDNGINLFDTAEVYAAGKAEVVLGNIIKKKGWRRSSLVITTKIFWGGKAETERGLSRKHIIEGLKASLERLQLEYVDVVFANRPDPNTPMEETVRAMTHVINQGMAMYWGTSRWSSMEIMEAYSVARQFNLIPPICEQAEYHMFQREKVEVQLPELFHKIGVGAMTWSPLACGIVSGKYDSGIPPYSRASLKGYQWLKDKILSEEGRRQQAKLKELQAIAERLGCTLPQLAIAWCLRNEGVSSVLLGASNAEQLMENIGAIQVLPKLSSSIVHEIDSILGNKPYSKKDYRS
Assay [5] has the same target. As to the kind of experiment: enhancers of rat Kvbeta2 NADPH turnover – biochemical, NADPH fluorescence, primary screen (AID 623;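 active = NADPH fluorescence slope more negative than the mean of all samples by about 3 SD, 99.7% confidence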;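 also: fluorescence intensity change per second fitted from 20 to 320 s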). The note with it: Recombinant KvBeta, NADPH fluorescence decrease slope, 10 min; at 10 µM; stronger effect = lower value.
For assay [6], the target named is Alpha-2C adrenergic receptor (Homo sapiens) (UniProt P18825). As to the kind of experiment: compounds altering alpha2C-coupled GIRK flux – cell-based, HEK293 alpha2C/GIRK1/2, thallium flux, primary screen (AID 624;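 active = fluorescence slope after compound addition differing from the mean of all screened samples at 99.7% confidence, in either direction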;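 also: slope of fluorescence ratio to pre-addition baseline per second over 15 to 24 s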). The note with it: thallium flux BTC fluorescence, at 10 µM, actives lie on both sides.
Alpha-2C adrenergic receptor (Homo sapiens), sequence (P18825 whole entry, looked up): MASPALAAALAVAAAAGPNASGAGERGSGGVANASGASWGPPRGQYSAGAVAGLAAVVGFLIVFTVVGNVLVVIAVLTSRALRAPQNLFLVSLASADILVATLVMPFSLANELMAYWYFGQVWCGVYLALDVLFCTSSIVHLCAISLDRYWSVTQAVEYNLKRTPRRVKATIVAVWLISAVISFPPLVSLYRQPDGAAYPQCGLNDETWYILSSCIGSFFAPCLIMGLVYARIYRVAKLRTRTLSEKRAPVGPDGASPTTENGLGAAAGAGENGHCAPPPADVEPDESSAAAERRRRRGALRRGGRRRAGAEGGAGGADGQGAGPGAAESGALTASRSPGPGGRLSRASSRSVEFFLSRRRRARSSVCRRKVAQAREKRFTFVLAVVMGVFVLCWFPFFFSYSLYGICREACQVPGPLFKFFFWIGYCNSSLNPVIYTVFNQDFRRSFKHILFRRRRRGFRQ
A short description of assay [7]: blockers of RIG-like receptor reporter activation – cell-based, Sendai virus stimulus, luciferase, 10K MLSCN set, TLR/RLR signaling modifier project, primary screen (AID 602276).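 Also: firefly luciferase from ISG56 promoter only with Renilla not read in this screen; 0% = Sendai virus plus DMSO and 100% = medium plus DMSO without virus.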 The following applies: HEK293 RL24 IRF3 luciferase reporter, at 10 µM, stronger effect = higher value. On the technique in general: Reporter assays use an easily measured gene product as a stand-in for the process of interest.

The nature of assay [8]: TLR3 IRF3 reporter activation blockers – cell-based, poly I:C stimulus, luciferase, 10K MLSCN set, primary screen (AID 602277;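 active = inhibition of the reporter signal at or above 50%; inactive = inhibition below 50%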). The following applies: HEK293-TLR3 RL24 IRF3 luciferase reporter, at 10 µM, stronger effect = higher value.

Structures are written as SMILES. Activity calls are given as the source filed them.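 The calls were made as follows, unless noted: active = inhibition at or above 50% at 10 µM; inactive = inhibition below 50%.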

By inhibition is commonly meant the drop in the measured response relative to a control, in per cent. `CCCCc1nc2ccccc2n2cc3c(=O)n(C)c(=O)n(C)c3c12`: in assay [1], the cell count was 877. The inhibition in assay [1] was 5.2% (inactive); in assay [3], -48.7% (inactive); in assay [7] it was 14.3% (inactive); in assay [8], 28.9% (inactive). Further, the inhibition of aggregation in assay [2] is -29.8% (inactive). For the same compound, the nuclei count was found to be 81.2% in assay [2] and 104% in assay [3]. In addition, the fluorescence slope in assay [4] was -0.524 (inactive). Moreover, the NADPH fluorescence slope in assay [5] is -1.7e-05 (inactive). In addition, the slope in assay [6] is 0.00741 (inactive).
With `COC(=O)c1ccc(COc2ccc(C3C4=C(CCCC4=O)Nc4onc(C)c43)cc2)cc1` (centres undefined), the cell count in assay [1] is 303. Moreover, the inhibition was -4.7% (inactive) in assay [1], -68.7% (inactive) in assay [3], -12.9% (inactive) in assay [7] and -23% (inactive) in assay [8]. For the same compound, the inhibition of aggregation in assay [2] was -8.3% (inactive). Moreover, the nuclei count in assay [2] was 112%; in assay [3], 118%. For the same compound, the fluorescence slope in assay [4] is -0.479 (inactive). Also, the NADPH fluorescence slope in assay [5] was -1.7e-05 (inactive). Further, the slope in assay [6] is 0.00693 (inactive).
`CCCNC(=O)C1=C(C)C(=O)OC12CCC(C)CC2` (centres undefined): the cell count in assay [1] stood at 666. Further, the inhibition is 1.6% (inactive) in assay [1], -28.8% (inactive) in assay [3], 3.82% (inactive) in assay [7] and 12% (inactive) in assay [8]. Besides, in assay [2], the inhibition of aggregation was -3.8% (inactive). Further, the nuclei count in assay [2] and in assay [3] was 115% in each case. Moreover, in assay [4], the fluorescence slope is -0.589 (inactive). Further, the NADPH fluorescence slope in assay [5] is 1.9e-05 (inactive). In addition, the slope in assay [6] is 0.00681 (inactive).
`O=C(O)C1CCCN1c1ncnc2c1oc1ccccc12` (centres undefined): the cell count in assay [1] was 626. Further, the inhibition was -4.4% (inactive) in assay [1], 22.9% (inactive) in assay [3], 5.71% (inactive) in assay [7] and 5.35% (inactive) in assay [8]. Further, the inhibition of aggregation in assay [2] was 11.5% (inactive). The nuclei count in assay [2] was 101%; in assay [3], 96.9%. In assay [4], the fluorescence slope was -0.503 (inactive). The NADPH fluorescence slope in assay [5] was -1.8e-05 (inactive). Further, in assay [6], the slope was 0.00455 (inactive).
`CC(=O)c1cc2c(cc1NC(=O)CN1CCN(C(=O)c3ccco3)CC1)OCO2`: in assay [1], the cell count was 410. Moreover, the inhibition in assay [1] was -6.1% (inactive); in assay [3], -58.5% (inactive); in assay [7] it was 4.38% (inactive); in assay [8], 25.7% (inactive). Further, the inhibition of aggregation in assay [2] is 13.3% (inactive). Besides, the values for the nuclei count in assay [2] and in assay [3] were 44.6% and 113%, respectively. In assay [4], the fluorescence slope was -0.548 (inactive). Moreover, the NADPH fluorescence slope in assay [5] is -3.4e-05 (inactive). Also, the slope in assay [6] was 0.00807 (inactive).
As to `CCCCc1ccc(NC(=O)C2CCCO2)cc1` (centres undefined), in assay [1], the cell count is 387. Further, the inhibition in assay [1] was -1.8% (inactive); in assay [3], -122% (inactive); in assay [7], -42.7% (inactive); in assay [8], -136% (inactive). In addition, the inhibition of aggregation in assay [2] is -7.2% (inactive). For the same compound, the nuclei count in assay [2] stood at 105%; in assay [3] it was 98.5%. Further, the fluorescence slope in assay [4] is -0.376 (inactive). Moreover, in assay [5], the NADPH fluorescence slope was -3e-05 (inactive). Further, in assay [6], the slope is 0.00635 (inactive).
For `CC(=O)Nc1nc2c(c3c1c(=O)oc1ccccc13)CC(C)CC2` (centres undefined), the cell count in assay [1] worked out at 509. The inhibition was -11.6% (inactive) in assay [1], 13.1% (inactive) in assay [3], 12.8% (inactive) in assay [7] and 32.3% (inactive) in assay [8]. For the same compound, the inhibition of aggregation in assay [2] is 14.7% (inactive). In addition, the nuclei count in assay [2] is 61.9%; in assay [3], 82.7%. Also, the fluorescence slope in assay [4] was -0.457 (inactive). Further, the NADPH fluorescence slope in assay [5] was -1.3e-05 (inactive). Moreover, the slope in assay [6] was 0.00575 (inactive).
As for `Nn1cc(-c2ccccc2)nc1SCC(=O)N1CCN(S(=O)(=O)c2ccccc2)CC1`, the cell count in assay [1] turned out to be 341. Also, the inhibition in assay [1] is -17.9% (inactive); in assay [3] it was -23.8% (inactive); in assay [7], 8.62% (inactive); in assay [8], 12.7% (inactive). In addition, in assay [2], the inhibition of aggregation was 13.8% (inactive). In addition, the figures for the nuclei count in assay [2] and in assay [3] were 102% and 106%, respectively. Also, the fluorescence slope in assay [4] was -0.421 (inactive). Also, in assay [5], the NADPH fluorescence slope was 4.3e-05 (inactive). In assay [6], the slope is 0.00477 (inactive).
Regarding `Cc1nnc(SCCn2c(N3CCC(Cc4ccccc4)CC3)nc3c2c(=O)[nH]c(=O)n3C)s1`, the cell count in assay [1] amounted to 432. For the same compound, the inhibition was -1.1% (inactive) in assay [1], -2.5% (inactive) in assay [3], 1.88% (inactive) in assay [7] and 20.9% (inactive) in assay [8]. Besides, the inhibition of aggregation in assay [2] is -91.9% (inactive). Further, the values for the nuclei count in assay [2] and in assay [3] were 79.6% and 104%, respectively. For the same compound, the fluorescence slope in assay [4] is -0.54 (inactive). Besides, the NADPH fluorescence slope in assay [5] is 3.5e-06 (inactive). Further, in assay [6], the slope is 0.00468 (inactive).
Regarding `CC1CCN(S(=O)(=O)c2ccc(Br)s2)CC1`, in assay [1], the cell count is 437. Besides, the inhibition in assay [1] was 13% (inactive); in assay [3] it was -79.2% (inactive); in assay [7], 8.6% (inactive); in assay [8], 20.9% (inactive). Further, the inhibition of aggregation in assay [2] is -1.9% (inactive). Besides, the nuclei count in assay [2] was found to be 102%; in assay [3] it was 108%. For the same compound, the fluorescence slope in assay [4] was -0.489 (inactive). Also, the NADPH fluorescence slope in assay [5] is 2.6e-05 (inactive). Moreover, the slope in assay [6] is 0.00656 (inactive).
For `COc1ccc(CCNC(=O)CN(c2ccccc2OC)S(C)(=O)=O)cc1`, the cell count in assay [1] was 723. For the same compound, the inhibition in assay [1] was -3.4% (inactive); in assay [3] it was -41.9% (inactive); in assay [7], 15.7% (inactive); in assay [8] it was 27.5% (inactive). Also, in assay [2], the inhibition of aggregation was 33.6% (inactive). Moreover, the nuclei count in assay [2] is 87.7%; in assay [3], 98.4%. For the same compound, the fluorescence slope in assay [4] was -0.427 (inactive). For the same compound, the NADPH fluorescence slope in assay [5] is -0.000127 (inactive). Besides, in assay [6], the slope was 0.00571 (inactive).
For the compound `COc1ccc(C(=O)NC(=O)CSc2nnc(-c3ccco3)n2-c2ccccc2)cc1`, the cell count in assay [1] was found to be 447. Further, the inhibition in assay [1] is 14.6% (inactive); in assay [3], -9.4% (inactive); in assay [7], 5.3% (inactive); in assay [8], 10.1% (inactive). Moreover, in assay [2], the inhibition of aggregation was -9.6% (inactive). Besides, the nuclei count in assay [2] worked out at 104%; in assay [3], 107%. For the same compound, the fluorescence slope in assay [4] was -0.324 (inactive). Also, the NADPH fluorescence slope in assay [5] was -7e-05 (inactive). Also, the slope in assay [6] is 0.0052 (inactive).
Turning to `COc1ccc(C)cc1S(=O)(=O)N(C)CC(=O)Nc1ccc2c(c1)OCO2`, the cell count in assay [1] came to 505. Besides, the inhibition is -15.7% (inactive) in assay [1], 26.3% (inactive) in assay [3], 12.3% (inactive) in assay [7] and 12.3% (inactive) in assay [8]. Besides, in assay [2], the inhibition of aggregation was 8.7% (inactive). The nuclei count in assay [2] is 94.7%; in assay [3] it was 84.9%. The fluorescence slope in assay [4] was -0.616 (inactive). Moreover, in assay [5], the NADPH fluorescence slope is -5e-05 (inactive). In addition, the slope in assay [6] is 0.00341 (inactive).
Consider `CC(C)(C#N)Nn1cnnc1`, for which, in assay [1], the cell count came to 609. Further, the inhibition was 5.3% (inactive) in assay [1], -1.2% (inactive) in assay [3], 11.7% (inactive) in assay [7] and 21.2% (inactive) in assay [8]. Also, the inhibition of aggregation in assay [2] is 13.2% (inactive). Besides, the nuclei count in assay [2] is 109%; in assay [3], 110%. In addition, the fluorescence slope in assay [4] was -0.237 (inactive). Also, the NADPH fluorescence slope in assay [5] was -1.3e-05 (inactive). In assay [6], the slope was 0.00429 (inactive).
